The source of these data is article PMC8384837, “Expanding the binding specificity for RNA recognition by a PUF domain”.

Changes are numbered by the printed parent chain.

What all share (assay): yeast three-hybrid, YBZ-1, SC-Leu-His + 0.5 mM 3-AT, 4 days
Details in all cases: tags: N-Gal4 AD-HA kept; label: inside an RPR1-promoter hybrid RNA with tandem MS2 sites; ssRNA

The target of one assay is PUM1 PUF domain R3-FWG (Homo sapiens, UniProt Q14671 828-1176, C935F;R936W;Q939G). The method in brief:
(§1)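 Pumilio-1 PUF domain libraries, randomized (NNK) at the three base-contacting residues of each repeat, were co-expressed with matching RNA elements from a centromeric plasmid in strain YBZ-1 (LexA–MS2 coat fusion, HIS3 reporter). Transformants were plated on SC-Leu (input) and SC-Leu-His + 0.5 mM 3-AT (selection) for four days, and repeat regions were PCR-amplified and Illumina-sequenced. The interaction score is the log2 change in variant frequency from input to selection, with pseudocount 1 where absent.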

Another assay has as its target PUM1 PUF domain R3-YRR (Homo sapiens, UniProt Q14671 828-1176, C935Y;Q939R). The method in brief: as §1
The target in the next assay is PUM1 PUF domain R3-SCD (Homo sapiens, UniProt Q14671 828-1176, C935S;R936C;Q939D). The method in brief: as §1
The next assay has as its target PUM1 PUF domain R3-LNG (Homo sapiens, UniProt Q14671 828-1176, C935L;R936N;Q939G). The method in brief: as §1
A further assay has as its target PUM1 PUF domain R3-FRC (Homo sapiens, UniProt Q14671 828-1176, C935F;Q939C). The method in brief:
as §1

A further assay addresses PUM1 PUF domain R8-CFK (Homo sapiens, UniProt Q14671 828-1176, N1122C;Y1123F;Q1126K). Summed up:
as §1

In a further assay the target is PUM1 PUF domain R8-PWR (Homo sapiens, UniProt Q14671 828-1176, N1122P;Y1123W;Q1126R). The method in brief: as §1
A further assay addresses PUM1 PUF domain R8-KHY (Homo sapiens, UniProt Q14671 828-1176, N1122K;Y1123H;Q1126Y). The method in brief:
as §1

The target of the next assay is T1, PUM1 PUF domain R6-LYG (Homo sapiens, UniProt Q14671 828-1176, N1043L;Q1047G).
T1 sequence: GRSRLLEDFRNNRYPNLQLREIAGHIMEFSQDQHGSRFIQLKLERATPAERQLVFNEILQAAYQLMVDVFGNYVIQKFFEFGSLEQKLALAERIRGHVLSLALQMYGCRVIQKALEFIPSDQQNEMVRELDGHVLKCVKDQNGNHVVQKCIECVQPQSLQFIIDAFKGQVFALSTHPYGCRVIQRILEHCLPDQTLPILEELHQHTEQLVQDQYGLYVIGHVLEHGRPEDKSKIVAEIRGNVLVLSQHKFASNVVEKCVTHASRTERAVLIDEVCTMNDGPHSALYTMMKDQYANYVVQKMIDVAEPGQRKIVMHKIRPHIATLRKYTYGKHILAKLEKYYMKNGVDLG
The method in brief: as §1

A further assay deals with PUM1 PUF domain R5-DWV (Homo sapiens, UniProt Q14671 828-1176, C1007D;R1008W;Q1011V). Summed up: as §1
The target of another assay is PUM1 PUF domain R4-GCG (Homo sapiens, UniProt Q14671 828-1176, N971G;H972C;Q975G). The method in brief:
as §1

The next assay addresses PUM1 PUF domain R5-AGR (Homo sapiens, UniProt Q14671 828-1176, C1007A;R1008G;Q1011R). Summed up:
as §1

The target in another assay is PUM1 PUF domain R7-QFY (Homo sapiens, UniProt Q14671 828-1176, S1079Q;N1080F;E1083Y). Summed up: as §1
A further assay has as its target T2, PUM1 PUF domain R6-CFH (Homo sapiens, UniProt Q14671 828-1176, N1043C;Y1044F;Q1047H).
T2 sequence: T1 sequence with L216C, Y217F, G220H
Summed up: as §1

The next assay has as its target PUM1 PUF domain R3-DRQ (Homo sapiens, UniProt Q14671 828-1176, C935D). Summed up:
as §1

The next assay has as its target PUM1 PUF domain R4-SRY (Homo sapiens, UniProt Q14671 828-1176, N971S;H972R;Q975Y). Summed up:
as §1

The target of a further assay is PUM1 PUF domain R7-NRR (Homo sapiens, UniProt Q14671 828-1176, S1079N;N1080R;E1083R). Summed up: as §1
Another assay addresses PUM1 PUF domain R4-SHP (Homo sapiens, UniProt Q14671 828-1176, N971S;Q975P). The method in brief:
as §1

For “GGCUAGAACUAGUGGAUCCCCCGGCGCCCGGCGGCUCGAGCCCGGGUAAGUGUAAGUAGUCUGCAUGCCGCCGGGCGCCAUGCCUGCAGGUCGACUCUAGAAAACAUG”, the binding signal with PUM1 PUF domain R3-FWG was 7.02 log2 enrichment (interaction score); with PUM1 PUF domain R3-YRR it was 4.01 log2 enrichment (interaction score); with PUM1 PUF domain R3-SCD, 5.61 log2 enrichment (interaction score); in the assay with PUM1 PUF domain R3-LNG, 3.21 log2 enrichment (interaction score); in the assay with PUM1 PUF domain R3-FRC, 4.65 log2 enrichment (interaction score).

Consider “GGCUAGAACUAGUGGAUCCCCCGGCGCCCGGCGGCUCGAGCCCGGGUAAGCGUAAAUAGUCUGCAUGCCGCCGGGCGCCAUGCCUGCAGGUCGACUCUAGAAAACAUG”, for which the binding signal with PUM1 PUF domain R8-CFK was 4.21 log2 enrichment (interaction score); with PUM1 PUF domain R8-PWR, 4.3 log2 enrichment (interaction score); in the assay with PUM1 PUF domain R8-KHY, 4.22 log2 enrichment (interaction score).

For the sequence “GGCUAGAACUAGUGGAUCCCCCGGCGCCCGGCGGCUCGAGCCCGGGUAAGUGUAAAUAGUCUGCAUGCCGCCGGGCGCCAUGCCUGCAGGUCGACUCUAGAAAACAUG”, the binding signal is 4.49 log2 enrichment (interaction score) with PUM1 PUF domain R6-LYG; 2.8 log2 enrichment (interaction score) in the assay with PUM1 PUF domain R5-DWV; 2.71 log2 enrichment (interaction score) in the assay with PUM1 PUF domain R4-GCG; 0.53 log2 enrichment (interaction score) in the assay with PUM1 PUF domain R5-AGR; 4.21 log2 enrichment (interaction score) with PUM1 PUF domain R7-QFY; 4.7 log2 enrichment (interaction score) with PUM1 PUF domain R3-FWG. The binding signal in the assay with PUM1 PUF domain R6-CFH was 2.76 log2 enrichment (interaction score); with PUM1 PUF domain R3-DRQ, 4.43 log2 enrichment (interaction score); in the assay with PUM1 PUF domain R4-SRY, 5.27 log2 enrichment (interaction score); with PUM1 PUF domain R8-PWR, 4.27 log2 enrichment (interaction score).

With “GGCUAGAACUAGUGGAUCCCCCGGCGCCCGGCGGCUCGAGCCCGGGUAAGUCUAAAUAGUCUGCAUGCCGCCGGGCGCCAUGCCUGCAGGUCGACUCUAGAAAACAUG”, the binding signal with PUM1 PUF domain R7-NRR is 4.05 log2 enrichment (interaction score).

“GGCUAGAACUAGUGGAUCCCCCGGCGCCCGGCGGCUCGAGCCCGGGUAAGUGUACAUAGUCUGCAUGCCGCCGGGCGCCAUGCCUGCAGGUCGACUCUAGAAAACAUG”: the binding signal is 1.07 log2 enrichment (interaction score) in the assay with PUM1 PUF domain R4-GCG and 5.25 log2 enrichment (interaction score) with PUM1 PUF domain R4-SHP.

“GGCUAGAACUAGUGGAUCCCCCGGCGCCCGGCGGCUCGAGCCCGGGUAAGUGUAAUUAGUCUGCAUGCCGCCGGGCGCCAUGCCUGCAGGUCGACUCUAGAAAACAUG”: the results for the binding signal with PUM1 PUF domain R3-FWG, with PUM1 PUF domain R3-YRR and in the assay with PUM1 PUF domain R3-LNG were 4.85 log2 enrichment (interaction score), 0.22 log2 enrichment (interaction score) and 1.7 log2 enrichment (interaction score), respectively.
